NR1D1 modulator = Rev-erb alpha (human) modulation | Rev-erbα–FITC-DNA binding, fluorescence polarization, 90 min | 370,000 tested, 0.79% active | activity, % at 10 µM | AID 1259318;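 active = activity above about 14%, limit read from the data; passing the limit was not always enough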;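 note: 0% = DMSO wells with 35 nM protein and 100% = DMSO wells with 750 nM protein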
Exocytosis inh = lytic granule exocytosis inhibition | AID 651702 | 360,000 tested, 0.66% active | TALL-104 LAMP-1 surface exposure, flow cytometry; cells stimulated with thapsigargin and PMA | inhibition, % at 10 µM;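 active = inhibition above about 55%, limit read from the data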
PG9 Ab binder = small molecules binding HIV-1 gp120 antibody PG9. TR-FRET gp120-PG9 antibody binding. 360,000 tested, 0.43% active. inhibition, % at 6.7 µM; in the data active = inhibition above about 8.5%
VLA-4 inh = inhibition in a human VLA-4 binding assay. inhibition, % (about 7 µM as worked out from the volumes in the protocol). 330,000 tested, 0.2% active. VLA-4 expressing cells, ligand binding flow cytometry. AID 2557; in the data active = inhibition above about 50%
Target sequence (P13612 whole entry, looked up): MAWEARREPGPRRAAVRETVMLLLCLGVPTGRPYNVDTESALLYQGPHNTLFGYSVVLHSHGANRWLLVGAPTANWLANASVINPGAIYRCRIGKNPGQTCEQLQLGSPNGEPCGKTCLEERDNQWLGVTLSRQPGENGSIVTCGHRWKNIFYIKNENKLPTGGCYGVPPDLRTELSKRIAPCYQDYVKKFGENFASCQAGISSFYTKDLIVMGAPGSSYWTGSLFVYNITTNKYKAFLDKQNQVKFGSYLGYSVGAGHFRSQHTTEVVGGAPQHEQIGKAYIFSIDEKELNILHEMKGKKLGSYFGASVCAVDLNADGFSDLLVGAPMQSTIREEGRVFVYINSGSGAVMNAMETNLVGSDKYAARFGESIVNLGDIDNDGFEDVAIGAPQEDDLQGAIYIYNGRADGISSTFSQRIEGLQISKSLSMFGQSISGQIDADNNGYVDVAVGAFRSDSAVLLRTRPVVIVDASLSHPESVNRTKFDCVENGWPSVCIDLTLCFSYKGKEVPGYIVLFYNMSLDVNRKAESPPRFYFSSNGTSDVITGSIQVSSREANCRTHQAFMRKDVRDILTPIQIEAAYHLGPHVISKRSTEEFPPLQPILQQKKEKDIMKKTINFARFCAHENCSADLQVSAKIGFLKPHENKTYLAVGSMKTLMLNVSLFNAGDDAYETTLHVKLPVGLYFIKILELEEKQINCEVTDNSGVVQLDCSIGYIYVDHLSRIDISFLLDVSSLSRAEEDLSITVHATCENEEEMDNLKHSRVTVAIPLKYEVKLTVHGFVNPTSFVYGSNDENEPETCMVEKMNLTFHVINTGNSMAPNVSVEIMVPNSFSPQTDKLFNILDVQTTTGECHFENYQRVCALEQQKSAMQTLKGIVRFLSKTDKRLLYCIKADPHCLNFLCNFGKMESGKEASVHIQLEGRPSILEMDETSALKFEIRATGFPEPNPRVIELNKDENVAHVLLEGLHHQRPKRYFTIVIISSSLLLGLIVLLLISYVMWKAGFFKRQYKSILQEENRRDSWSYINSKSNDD
ABCB6 inh MLPCN = inhibitors of human ABC transporter ABCB6; Q9NP58; 360,000 tested, 0.19% active; K562-ABCB6 porphyrin accumulation, flow cytometry, 1 h; hits give low values; fluorescence ratio to DMSO, % at 10 µM;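 active = fluorescence ratio to DMSO below 75%, the collection mean minus 3 SD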;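 note: signal is porphyrin accumulated inside mitochondria; 100% equals median channel fluorescence of DMSO control wells; lower ratio means ABCB6 inhibition with less porphyrin fluorescence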
NR1D1 mod conf = confirmation of modulators of human Rev-erb alpha DNA binding | 3,000 tested, 61% active | activation, % at 25 µM | Rev-erb alpha FITC-DNA binding, fluorescence polarization, 90 min | AID 1259319 | shares compounds with NR1D1 modulator;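 active = activation at or above a set limit, or at least 3 SD above the negative control mean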;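 note: 0% = 35 nM protein with DMSO and 100% = 750 nM protein high control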
RORg counter = affects RORgamma DNA binding in a Rev-erb alpha counter-screen | purified RORgamma protein-FITC-DNA binding, fluorescence polarization | IC50, µM | shares compounds with NR1D1 modulator | 910 tested, 8% active;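 active = Compounds whose fitted half-maximal concentration for disrupting protein-DNA binding is below 10 micromolar; the record names Rev-erb in its text, so the target is in doubt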
Numbers without * were called inactive. An excerpt weighted towards active compounds, which were near 2% of everything screened.

How did CN(CCC#N)c1ccc(/C=C(\C#N)c2ccccn2)cc1 do in these assays?
NR1D1 modulator: 71*; Exocytosis inh: inconclusive; PG9 Ab binder: -2; VLA-4 inh: 11; ABCB6 inh MLPCN: 96; NR1D1 mod conf: 75*; RORg counter: >40

What do the screens show for `CN(C)C=Nc1ncc2c3ccccc3n(Cc3ccccc3)c2c1C#N`?
NR1D1 modulator: 34*; Exocytosis inh: -12; PG9 Ab binder: -3; VLA-4 inh: 15; ABCB6 inh MLPCN: 197; NR1D1 mod conf: 30*

Results for COc1ccc(Cn2ccc3ccc(-c4ccc5ccn(C(=O)c6ccccc6OC)c5c4)cc32)cc1 ?
NR1D1 modulator: 71*; NR1D1 mod conf: 63*; RORg counter: >40

Results for O=C1c2cccc3cccc(c23)N1Cc1ccc(F)cc1 ?
NR1D1 modulator: 1; Exocytosis inh: 2; PG9 Ab binder: -2; VLA-4 inh: -2; ABCB6 inh MLPCN: 100

How did COc1ccc(-c2c(C)nc(N)nc2-c2ccc(OCc3ccc(C)cc3)cc2O)cc1OC do in these assays?
NR1D1 modulator: 123*; Exocytosis inh: 15; PG9 Ab binder: -2; VLA-4 inh: 10; ABCB6 inh MLPCN: 90; NR1D1 mod conf: 85*; RORg counter: >40

How did O=C(Nc1ccon1)c1sc2cc(Cl)ccc2c1Cl do in these assays?
NR1D1 modulator: 25*; Exocytosis inh: -4; PG9 Ab binder: -2; VLA-4 inh: 22; ABCB6 inh MLPCN: 100; NR1D1 mod conf: 15

How did CCN1CCCCC(NC(=O)c2ccc(F)cc2)C1=O (configuration not stated) do in these assays?
NR1D1 modulator: -2

What do the screens show for `CCc1nccn1CC(=O)c1ccc(O)c(O)c1`?
NR1D1 modulator: 0

How did CN1C(=O)N(C)c2ccc(Br)c3cccc1c23 do in these assays?
NR1D1 modulator: 89*; Exocytosis inh: 8; PG9 Ab binder: -2; VLA-4 inh: 25; ABCB6 inh MLPCN: 95; NR1D1 mod conf: 81*; RORg counter: >40

How did CN(Cc1ccccc1F)C(=O)C1CCCN(c2ncccn2)C1 (configuration not stated) do in these assays?
NR1D1 modulator: 2

How did CCCCCCCCCC(=O)OC1(c2ccc(Cl)cc2)CCN(CCCC(=O)c2ccc(F)cc2)CC1 do in these assays?
NR1D1 modulator: -7

Results for CC(C)[C@@H]1C(=O)N[C@H](Cc2cn(S(=O)(=O)c3ccccc3)c3ccccc23)C(=O)N1C ?
NR1D1 modulator: -1

Results for CCOCCCNC(=O)c1cc(-c2ccc(Br)s2)nc2ccccc12 ?
NR1D1 modulator: 21*; Exocytosis inh: -2; PG9 Ab binder: -29; VLA-4 inh: -14; ABCB6 inh MLPCN: 94; NR1D1 mod conf: -15

How did COc1ccc(-c2nc3ccc(Br)cn3c2Cc2cccc(F)c2)cc1OC do in these assays?
NR1D1 modulator: 18*; Exocytosis inh: -7; PG9 Ab binder: 4; ABCB6 inh MLPCN: 90; NR1D1 mod conf: 3

What do the screens show for `CCOC(=O)c1sc(NC(=O)CSc2nc3c(c(-c4ccc(OC)cc4)c2C#N)CCCC3)c(C#N)c1C`?
NR1D1 modulator: 32*; Exocytosis inh: 4; PG9 Ab binder: -1; VLA-4 inh: 16; ABCB6 inh MLPCN: 92; NR1D1 mod conf: 22*

Results for COc1ccc2c(c1)c(=O)oc1cc(OCC(=O)NC3CC3)ccc12 ?
NR1D1 modulator: 24*; Exocytosis inh: 5; PG9 Ab binder: -2; VLA-4 inh: -1; ABCB6 inh MLPCN: 92; NR1D1 mod conf: 34*; RORg counter: inactive

What do the screens show for `CCC(=O)N1CCC1(C)C(=O)Nc1cnc2ccccc2c1` (configuration not stated)?
NR1D1 modulator: 17*; Exocytosis inh: -2; PG9 Ab binder: 0; ABCB6 inh MLPCN: 104; NR1D1 mod conf: -2

Results for COC(=O)Cn1c(=NC(=O)CCS(=O)(=O)c2ccccc2)sc2c(OC)ccc(OC)c21 ?
NR1D1 modulator: 82*; Exocytosis inh: 52; PG9 Ab binder: -1; VLA-4 inh: -2; ABCB6 inh MLPCN: 97; NR1D1 mod conf: 39*; RORg counter: >40

How did O=C(CSc1nc2ccccc2n1Cc1ccccc1Cl)N/N=C\c1cccc(Oc2ccccc2)c1 do in these assays?
NR1D1 modulator: 0

How did CCOc1ccc(N(CC(=O)NCCSc2ccccn2)S(C)(=O)=O)cc1 do in these assays?
NR1D1 modulator: 1; Exocytosis inh: -1; PG9 Ab binder: 2; VLA-4 inh: 10; ABCB6 inh MLPCN: 102

What do the screens show for `C=CCN(C)CC#CCCCCl`?
NR1D1 modulator: 4

Results for Cc1oc2c(C)c3oc(=O)c4c(c3cc2c1C)CCC4 ?
NR1D1 modulator: 46*; Exocytosis inh: 1; PG9 Ab binder: 1; ABCB6 inh MLPCN: 86; NR1D1 mod conf: 9

What do the screens show for `O=C(Cc1ccccc1F)Nc1nnc(-c2cccnc2)s1`?
NR1D1 modulator: 4

What do the screens show for `Cc1cc(NC(=O)CSc2nc3ccccc3cc2C#N)no1`?
NR1D1 modulator: 27*; Exocytosis inh: 4; PG9 Ab binder: -10; VLA-4 inh: -9; ABCB6 inh MLPCN: 96; NR1D1 mod conf: 18*

Results for Cc1ccccc1C(=O)NC1CCCCN(Cc2cccc(C(F)(F)F)c2)C1=O (configuration not stated) ?
NR1D1 modulator: 1

Results for O=C(Cn1c(=O)c(=O)n(Cc2ccccc2)c2ccc(Cl)cc21)Nc1ccc(F)cc1F ?
NR1D1 modulator: 29*; Exocytosis inh: 5; PG9 Ab binder: -2; VLA-4 inh: 0; ABCB6 inh MLPCN: 99; NR1D1 mod conf: 12

Results for Cc1cc(C(C)c2ccccc2)c(O)c(CN2CCOCC2)c1C (configuration not stated) ?
NR1D1 modulator: 33*; Exocytosis inh: 3; PG9 Ab binder: 0; VLA-4 inh: -1; ABCB6 inh MLPCN: 98; NR1D1 mod conf: 43*; RORg counter: >40

How did Cc1n[nH]c(C)c1CCNC(=O)C1CCC(=O)N(Cc2ccccc2F)C1 (configuration not stated) do in these assays?
NR1D1 modulator: 17*; Exocytosis inh: 19; PG9 Ab binder: 0; VLA-4 inh: -10; ABCB6 inh MLPCN: 95; NR1D1 mod conf: 0

How did CCCCNC(=O)C[C@@H]1C[C@]2(C(=O)OCC)CCC3=C2N(CCC3)C1=O do in these assays?
NR1D1 modulator: -2

Bioassay records: PubChem BioAssay, several laboratories
